This is a sample that favours compounds with a hit; in the whole collection about 2.7% have one here.
MPTP block = blocks calcium-induced mitochondrial swelling; isolated mouse mitochondria, Ca2+ swelling absorbance, 30 min; inhibition, % at 10 µM; actives 1.4% (n = 360,000);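 active means inhibition of 50% or more, scaled per plate between neutral and stimulator controls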;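 further: 0% = DMSO wells given calcium and 100% = 1 mM EGTA wells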
NRP1-CendR mod = alters CendR peptide binding to human NRP-1; FAM-RPARPAR peptide binding to NRP-1, fluorescence polarization; inhibition, % at 25 µM; actives 0.85% (n = 360,000); AID 602438;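 active means inhibition or corrected inhibition above about 18%, plus a signal ratio from 0.5 to 1.5, limit read from the data, passing the limit was not always enough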
Target sequence (O14786 whole entry, looked up): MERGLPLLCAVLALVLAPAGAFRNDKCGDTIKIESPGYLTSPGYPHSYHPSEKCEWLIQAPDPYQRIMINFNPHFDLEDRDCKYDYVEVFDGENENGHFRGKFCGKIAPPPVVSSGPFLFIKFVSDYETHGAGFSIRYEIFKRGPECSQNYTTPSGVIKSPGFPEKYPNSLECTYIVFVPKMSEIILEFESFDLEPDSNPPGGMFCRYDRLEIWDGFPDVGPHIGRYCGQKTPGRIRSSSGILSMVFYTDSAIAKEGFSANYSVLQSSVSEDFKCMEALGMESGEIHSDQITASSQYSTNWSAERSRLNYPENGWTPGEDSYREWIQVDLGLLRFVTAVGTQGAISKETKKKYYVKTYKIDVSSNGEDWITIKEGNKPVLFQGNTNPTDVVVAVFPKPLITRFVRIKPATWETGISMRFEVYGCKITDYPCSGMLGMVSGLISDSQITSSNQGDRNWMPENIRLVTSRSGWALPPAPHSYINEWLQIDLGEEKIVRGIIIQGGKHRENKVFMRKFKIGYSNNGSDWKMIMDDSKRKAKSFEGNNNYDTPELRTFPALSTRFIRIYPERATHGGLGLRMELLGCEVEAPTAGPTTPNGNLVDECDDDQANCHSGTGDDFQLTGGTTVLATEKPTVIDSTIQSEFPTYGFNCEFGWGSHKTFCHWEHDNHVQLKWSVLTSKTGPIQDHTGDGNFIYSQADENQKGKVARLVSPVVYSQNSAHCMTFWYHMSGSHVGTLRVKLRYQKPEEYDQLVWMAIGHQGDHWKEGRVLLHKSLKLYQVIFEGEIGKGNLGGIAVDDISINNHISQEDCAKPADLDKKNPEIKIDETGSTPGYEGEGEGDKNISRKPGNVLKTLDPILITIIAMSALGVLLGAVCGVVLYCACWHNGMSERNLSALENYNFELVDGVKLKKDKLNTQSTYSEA
SKN-1 inh = C. elegans SKN-1 inhibition; C. elegans VP596 Pgst-4::GFP/RFP ratio, acrylamide-induced, 24 h; inhibition, % at 21.8 µM; actives 0.49% (n = 360,000);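 active means interference check ratio from 0.5 to 1.5 plus GFP to RFP signal ratio inhibition reaching or exceeding a fixed threshold, cut at about 30% in these data, passing the limit was not always enough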
CFTR F508del cor = CFTR F508del correction in bronchial cells. CFBE cells, YFP halide quenching; stimulated with forskolin plus potentiator P3; % fluorescence drop versus neutral controls. activity (quench increase), % at 7.58 µM. actives 0.36% (n = 350,000);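 active means mean added fluorescence quench of at least 8% versus neutral control, with both replicates also reaching 8%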;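 further: cells transiently co-express mutant CFTR-F508del with the halide-sensitive YFP; corrector assay measuring rescue of mutant channel to the surface after 24 h compound exposure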
ATG4B inh = blocks human ATG4B protease cleavage of LC3 substrate; Q9Y4P1; ATG4B cleavage of LC3-PLA2, NBD-HPC fluorescence, 1 h; inhibition, % at 8.33 µM; actives 0.51% (n = 340,000); in the data active means inhibition above about 40%
* marks the source's active call; other numbers are inactive results; / = no result given.

SMILES | MPTP block | NRP1-CendR mod | SKN-1 inh | CFTR F508del cor | ATG4B inh
CCc1ccc(NS(=O)(=O)c2cc3c(cc2C)n(C)c(=O)c(=O)n3C)cc1 | 0 | -18 | 11 | -1 | -7
CC1CCc2c(C(=O)Nc3nccs3)csc2C1 (stereo not drawn) | 1 | 2 | 37* | / | 3
O=C(N/N=C/c1ccccn1)c1ccc(NC(=O)c2cccc([N+](=O)[O-])c2)cc1 | 0 | -14 | 3 | / | 3
COc1cccc2c1C(=O)c1c(O)c3c(c(O)c1C2=O)C[C@@](O)(C(C)=O)C[C@@H]3O[C@H]1C[C@H](N)[C@H](O)[C@H](C)O1 | 24 | 142 | 68 | 75* | -24
CO[C@H]1CN(C)C(=O)c2ccc(NC(=O)C3CC3)cc2OC[C@@H](C)N(C(=O)c2ccccn2)C[C@H]1C | / | / | / | 2 | /
CC[C@@]12C(=O)N(c3ccc(OC)cc3)C(=O)N1[C@H](c1cccc(C)c1)[C@@H]1C(=O)N(Cc3ccccc3)C(=O)[C@@H]12 | -1 | 35* | 7 | / | -13
O=C(Cc1cccnc1)N1CC2(C1)[C@@H](c1ccccc1)[C@H](CO)N2C(=O)C1CCOCC1 | / | / | / | 1 | /
Cc1ccc(-n2nnnc2SCC(=O)NC(C(=O)O)(c2ccccc2)c2ccccc2)cc1C | 1 | 3 | 9 | 13* | -4
CCCNC(=O)N[C@H]1CC[C@H](CC(=O)N2CCN(C)CC2)O[C@H]1CO | / | / | / | -1 | /
OCCCc1n[nH]c(=S)n1-c1ccccc1 | 0 | 23* | -4 | 4 | -5
COc1cccc(C(=O)c2c[nH]c(C(=O)NCCCN3CCOCC3)c2)c1 | -3 | -11 | -1 | 15* | -5
CN(Cc1cccs1)C(=O)c1cccc(S(=O)(=O)N2CCCCCC2)c1 | -1 | 14 | -2 | 31* | -5
CCOc1ccc(OCC)c(NC(=O)CSCC(=O)O)c1 | 0 | -3 | 36* | / | -10
c1ccc(CCNc2ccccn2)nc1 | 0 | 3 | -12 | -3 | 10
N=c1oc2ccccc2cc1C(=O)Nc1ccccc1 | 2 | -2 | -4 | 0 | 3
O=C(NCCC1=CCCCC1)c1coc(=O)c(Br)c1 | 1 | -2 | 7 | / | -1
COC(=O)c1c(NC(=O)CN2CCN(Cc3ccc4c(c3)OCO4)CC2)sc(C)c1C | 2 | 3 | 36* | / | 13
Brc1ccc2c(c1)C(C1=NCCN1)c1ccccc1CS2 (stereo not drawn) | 0 | -13 | 12 | 11* | 4
O=C(NCCCN1CCOCC1)c1sc2cc(Cl)ccc2c1Cl | -2 | 17 | -8 | 11* | 5
O=C(CC1Sc2ccccc2NC1=O)NNc1cc(Cl)ccc1Cl (stereo not drawn) | -1 | -6 | 40* | -2 | -3
O=C(CN1CCOc2ccccc21)NCc1ccc(Cl)cc1 | -2 | -4 | -1 | 9.2* | -8
Cc1ccc(-n2[nH]c(C)c(C=Nc3ccc4[nH]c(=O)[nH]c4c3)c2=O)cc1 | -1 | 30* | 8 | 4 | -25
COC(=O)c1c(NC(=O)c2ccco2)sc2c1CCC2 | 2 | 6 | 40* | / | -8
CC(C)c1ccc(S(=O)(=O)/N=C2\C=C(NS(=O)(=O)c3ccccc3)C(=O)c3ccccc32)cc1 | 26 | 31* | 14 | -1 | -29
COc1c(O[C@@H]2O[C@H](CO)[C@@H](O)[C@H](O)[C@H]2O)cc2c(c1OC)-c1ccc(SC)c(=O)cc1C(NC(C)=O)CC2 (stereo partly drawn) | 0 | -6 | -14 | 14* | -5
SMILES | MPTP block | NRP1-CendR mod | SKN-1 inh | CFTR F508del cor | ATG4B inh
COc1ccc(OC)c(NC(=O)CCNS(=O)(=O)c2cccc3nonc23)c1 | -3 | 28* | 9 | -3 | -3
O=C(Nc1ccccc1F)N[C@H]1CC[C@H](CCNC(=O)C2CC2)O[C@H]1CO | / | / | / | 2 | /
CO[C@H]1CN(C)C(=O)c2cc(NC(=O)C3CC3)ccc2OC[C@@H](C)N(C(=O)C2CCOCC2)C[C@@H]1C | / | / | / | 3 | /
O=C(Cn1cnc2c(OCc3ccccc3)ncnc21)NCCN1CCOCC1 | 0 | -11 | 2 | 2 | /
C[C@@H](NC(=O)c1nc[nH]c1C(=O)NCc1ccccc1)c1ccccc1 | 0 | 26* | -6 | 2 | 0
COc1cccc(S(=O)(=O)Nc2ccc3c(c2)[C@H]2C[C@H](CC(=O)NCCc4ccccc4)O[C@@H](CO)[C@H]2O3)c1 | / | / | / | 4 | /
CCCCC/C=C\C/C=C\C/C=C\CCCCC(=O)O | -3 | -70 | -15 | 9.0* | 17
CC(C)NC(=O)N1[C@@H](C#N)[C@@H](c2ccc(-c3ccc(F)cc3)cc2)[C@@H]1CO | / | / | / | -1 | /
CCOC(=O)C1=C(C)N(CCCC(=O)O)C(=O)NC1c1ccc(OC)cc1 (stereo not drawn) | 1 | 26* | -21 | -2 | -5
CN1CCN(C(=O)C[C@H]2C[C@H]3c4cc(NC(=O)CC5CC5)ccc4O[C@H]3[C@H](CO)O2)CC1 | / | / | / | -1 | /
CC(C)CC#Cc1ccc([C@H]2[C@@H](CO)N3C(=O)CN(C(=O)Nc4cc(F)ccc4F)C[C@@H]23)cc1 | / | / | / | 1 | /
Oc1ccc2ccccc2c1/C=C/c1ccc2c(Br)cc(Br)c(O)c2n1 | 4 | -24 | 3 | 13* | 3
COC(=O)Cc1ccc(NC(=S)NCc2ccccc2Cl)cc1 | 4 | -14 | 3 | 3 | 24
Nc1cc(S(=O)(=O)N2CCOCC2)ccc1Oc1ccc(F)cc1 | 2 | 28* | 10 | 1 | 11
C[C@@H]1CCCCO[C@H](CN(C)C(=O)CCC(F)(F)F)[C@H](C)CN([C@@H](C)CO)C(=O)c2cc(NC(=O)Nc3ccc4c(c3)OCO4)ccc2O1 | / | / | / | 0 | /
COc1ccc(CNC(=O)c2cc3c(c(-c4cccc(-c5ccc(C#N)cc5)c4)n2)[C@@H](CCO)N([S@](=O)C(C)(C)C)C3)cc1 | / | / | / | 12* | /
C[C@H]1CN([C@@H](C)CO)C(=O)c2cccc(NC(=O)c3ccc(-c4nccs4)cc3)c2O[C@@H]1CN(C)Cc1ccc(Cl)c(Cl)c1 | / | / | / | 0 | /
Cc1noc(C)c1S(=O)(=O)Nc1ccc2c(c1)CC(=O)N([C@H](C)CO)C[C@@H](C)[C@@H](CN(C)S(=O)(=O)c1cn(C)cn1)O2 | / | / | / | -2 | /
C[C@@H]1CN([C@H](C)CO)C(=O)Cc2cc(NS(C)(=O)=O)ccc2O[C@H]1CN(C)Cc1ccccc1 | / | / | / | 5 | /
O=C(Nc1nc2c(F)cc(F)cc2s1)c1ccccn1 | 0 | -17 | 37* | -2 | -1
Cc1nc(N2CCN(C(=O)c3ccco3)CC2)c2c3c(sc2n1)CC(C)CC3 (stereo not drawn) | 7 | 4 | -7 | -2 | -4
O=C(N/N=C/c1sc(N2CCOCC2)nc1-c1ccccc1)c1ccccc1Cl | -2 | 21 | 4 | 1 | -4
CO[C@H]1CN(C)C(=O)c2ccc(NS(C)(=O)=O)cc2OC[C@H](C)N(C(=O)C2CCOCC2)C[C@@H]1C | / | / | / | -2 | /
CN1C(=O)c2cc(NS(C)(=O)=O)ccc2OC[C@H]2O[C@@H](CC(=O)NCc3ccccc3)CC[C@H]21 | / | / | / | -1 | /
